Test results from PubChem BioAssay AID1918969 (ICCB-Longwood Screening Facility, Harvard Medical School, 2023).
Hit rate of the full screen: of about 190,000 compounds, about 280 (0.15%) were called active. This excerpt belongs to a sample that is enriched for actives. Values without a mark were called inactive. Rule as the data show it: active = inhibition above about 27% (passing the limit was not always enough); inactive = the rest.

tested on: HCMV UL50-UL53 nuclear egress complex (human cytomegalovirus); experiment: inhibitors of HCMV UL50-UL53 interaction, biochemical, HTRF (AID 1918969); settings: normalized percent inhibition, hits give high values, concentration not given here

**Q.** Which inhibition does the source give for `CCOC(=O)c1c(C)n(-c2ccc(Cl)cc2)c2ccc(Oc3nccc(Nc4ccccc4)c3C#N)cc12` here?
**A.** The inhibition was -12.5%.

**Q.** How did the inhibition turn out when `COc1ccc(NC(=O)CCCSc2nc3sc(C)c(C)c3c(=O)[nH]2)cc1` was run?
**A.** The inhibition was -2.2%.

**Q.** With `C#CCn1c(O)c(N=NC(=O)c2cc(OC)c(OC)c(OC)c2)c2ccccc21` as the compound, how does the inhibition read?
**A.** Its inhibition is -43.6%.

**Q.** `CCOc1cc(C=C2C(=O)NC(=O)NC2=O)ccc1OCCOc1ccc([N+](=O)[O-])cc1` was tested. Which inhibition did it give?
**A.** The inhibition was -8.1%.

**Q.** For `COc1ccccc1N1CCN(C(=O)Cc2csc(NC(=O)Nc3ccccc3)n2)CC1`, which inhibition is on record?
**A.** Its inhibition is -7.3%.

**Q.** For `CCOc1cccc(C(=O)Nc2ccccc2C(=O)OC)c1`, which inhibition is on record?
**A.** Its inhibition is 9.1%.

**Q.** With `CCOC(=O)C1(c2ccccc2)CCCN1C(=O)CN1C(=O)c2ccccc2C1=O` (stereo not given) as the compound, how does the inhibition read?
**A.** The inhibition was -40.9%.

**Q.** With `Cc1cc(C)c2[nH]c(=O)c(CN(C(=O)Nc3ccccc3F)C3CC3)cc2c1` as the compound, how does the inhibition read?
**A.** The inhibition was -21%.

**Q.** With `O=C(COC(=O)Cc1ccc(F)cc1)Nc1ccccc1` as the compound, how does the inhibition read?
**A.** The inhibition was 1.8%.

**Q.** Which inhibition does the source give for `Clc1cccc(-c2cc(-c3nc(-c4ccccc4)no3)[nH]n2)c1` here?
**A.** The inhibition was -20.2%.

**Q.** `CCOc1ccc(N2CC(c3nc4ccccc4n3CCOc3ccc(OC)cc3)CC2=O)cc1` (stereo not given) was tested. Which inhibition did it give?
**A.** The inhibition was -33.2%.

**Q.** Which inhibition does the source give for `CC(=O)N1c2ccc(S(=O)(=O)N3CCN(c4nc5ccccc5n5cccc45)CC3)cc2CC1C` (stereo not given) here?
**A.** The inhibition was -16.8%.

**Q.** With `CCn1c(=O)c(=O)n(CC)c2cc(N3CCCCC3)c(NC(=O)c3cccc(F)c3)cc21` as the compound, how does the inhibition read?
**A.** The inhibition was -3.5%.

**Q.** Which inhibition does the source give for `O=C(NN1C(=O)/C(=C/c2ccc(-c3ccc([N+](=O)[O-])cc3)o2)SC1=S)c1ccccc1[N+](=O)[O-]` here?
**A.** The inhibition was -1.8%.

**Q.** How did the inhibition turn out when `Cc1cc(NC(=O)c2ccc(N(C)C)cc2)no1` was run?
**A.** The inhibition was 1.2%.

**Q.** For `Nc1c(C(=O)N2CCc3ccccc3C2)sc(=S)n1-c1ccccc1`, which inhibition is on record?
**A.** The inhibition was 3.7%.

**Q.** How did the inhibition turn out when `Cc1cc(C)cc(-n2c(CCC(=O)O)ccc2-c2cccs2)c1` was run?
**A.** Its inhibition is -19.7%.

**Q.** With `Cn1nccc1-c1nc(-c2cccc(NC(=O)Nc3ccccc3)c2)no1` as the compound, how does the inhibition read?
**A.** Its inhibition is -30%.

**Q.** Which inhibition does the source give for `Cc1ccc(NC(=O)CCCc2nc3cccnc3n2CCC(C)C)cc1` here?
**A.** The inhibition was -10.6%.

**Q.** Which inhibition does the source give for `O=S(=O)(NCCc1ccccn1)c1cc(Cl)cc(Cl)c1O` here?
**A.** The inhibition was -28.9%.

**Q.** With `CCCc1noc(-c2cc(S(N)(=O)=O)ccc2OC)n1` as the compound, how does the inhibition read?
**A.** The inhibition was 3.5%.

**Q.** Which inhibition does the source give for `CCOc1ccc(NC(=O)CCCN2C(=O)/C(=C/c3ccc(Cl)cc3)SC2=S)cc1` here?
**A.** Its inhibition is -12.3%.

**Q.** For `CCN(CC)S(=O)(=O)c1ccc2c(c1)nc(CCC(=O)OCC#N)n2C`, which inhibition is on record?
**A.** The inhibition was -6%.

**Q.** Which inhibition does the source give for `Cc1ccc(-n2ccnc(NCCc3ccccc3)c2=O)cc1` here?
**A.** Its inhibition is -0.4%.

**Q.** Which inhibition does the source give for `COc1cc(C=C2C(=O)NC(=O)NC2=O)ccc1OCCOc1ccc([N+](=O)[O-])cc1` here?
**A.** The inhibition was 1.5%.

**Q.** With `COC(=O)c1cc(OC(=O)c2cc(OC)cc(OC)c2)cc(C(=O)OC)c1` as the compound, how does the inhibition read?
**A.** Its inhibition is 6.8%.

**Q.** With `COC(=O)c1ccc(C)c(NS(=O)(=O)c2ccc3c(c2)c(=O)sn3C)c1` as the compound, how does the inhibition read?
**A.** Its inhibition is -31.7%.

**Q.** For `COc1ccc(OC)c(NC(=O)Cn2cnc3c2c(=O)n(C)c(=O)n3C)c1`, which inhibition is on record?
**A.** The inhibition was -4.9%.

**Q.** How did the inhibition turn out when `Cc1ccc(C(CNC(=O)Nc2ccccc2)N2CCN(C)CC2)cc1` (stereo not given) was run?
**A.** The inhibition was -33.4%.

**Q.** With `CCOC(=O)/C(C#N)=C/Nc1ccccc1` as the compound, how does the inhibition read?
**A.** The inhibition was -4.4%.

**Q.** Which inhibition does the source give for `CCCCn1c(SCC(=O)N2CCCC2)nc2cn(C)nc2c1=O` here?
**A.** The inhibition was -19.7%.

**Q.** How did the inhibition turn out when `CCc1nc(-c2cc(S(=O)(=O)N3CCCC(C(=O)Nc4ccc(C)c(F)c4)C3)c(C)s2)no1` (stereo not given) was run?
**A.** The inhibition was -9.2%.

**Q.** For `CCOC(=O)N1CCCC1C(=O)O` (stereo not given), which inhibition is on record?
**A.** The inhibition was -17.9%.

**Q.** `CC1=NOC(=O)C1C(c1cccc(Br)c1)c1c(C)[nH]n(-c2ccccc2)c1=O` (stereo not given) was tested. Which inhibition did it give?
**A.** Its inhibition is 59.5% (active).

**Q.** Which inhibition does the source give for `CC12CCOC1N(c1ccccc1)c1ccccc12` (stereo not given) here?
**A.** Its inhibition is -18.7%.

**Q.** How did the inhibition turn out when `CC(C(=O)OCc1ccc(F)cc1)N1C(=O)c2ccccc2C1=O` (stereo not given) was run?
**A.** The inhibition was -2.6%.

**Q.** With `CCOC(=O)c1c(NC(=O)CSc2nccn2C)sc2c1CCC(C)C2` (stereo not given) as the compound, how does the inhibition read?
**A.** The inhibition was -12.2%.

**Q.** For `O=C(CN1C(=O)c2ccccc2C1=O)Nc1ccc2c(c1)CCC(=O)N2`, which inhibition is on record?
**A.** The inhibition was -46%.

**Q.** With `NC(=O)c1ccc(-c2ccccc2)cc1C(N)=O` as the compound, how does the inhibition read?
**A.** The inhibition was -28.2%.

**Q.** `O=C(Cc1nc2ccccc2n1C(F)F)c1ccccc1` was tested. Which inhibition did it give?
**A.** The inhibition was -21.1%.

**Q.** With `O=C(CC(c1ccccc1)c1ccccc1)NCc1ccco1` as the compound, how does the inhibition read?
**A.** Its inhibition is 13.4%.

**Q.** With `CCn1c(=O)c(=O)n(CC)c2cc(N3CCCCC3)c(NC(=O)c3ccccc3)cc21` as the compound, how does the inhibition read?
**A.** The inhibition was -23.2%.

**Q.** `O=C(NC1CCCC1)c1ccc(Br)s1` was tested. Which inhibition did it give?
**A.** The inhibition was -3.7%.

**Q.** `CCOC(=O)C(C(=O)c1ccccc1)C1(O)C(=O)c2ccccc2C1=O` (stereo not given) was tested. Which inhibition did it give?
**A.** Its inhibition is 94.1% (active).

**Q.** How did the inhibition turn out when `CCCC1O[C@@H]2CC3C4CCC5=CC(=O)C=CC5(C)C4[C@@H](O)CC3(C)[C@]2(C(=O)CO)O1` (stereo not given in full) was run?
**A.** Its inhibition is -70.7%.
